Results: PubChem BioAssay (EPA / NIEHS)
Results filed as inconclusive are left out. Calls of active or inactive are those of the source. The calls were made as follows: active = hit-call score of the fitted dose curve at least 0.9, where 1 is the maximum; inconclusive = response in the unintended direction; inactive = score below 0.9.

read-out: sulfotransferase (SULT2A), SULT2A1 (gene 6822); assay: CLD_SULT2A_48hr: CellzDirect (CLD) Gene Expression Assay for sulfotransferase (SULT2A) at 48 hours (AID 2283710);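 also: hits raise SULT2A1 transcript above the 0.2% DMSO vehicle baseline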
Procedure: CLD_48hr is a cell-based, multiplexed-readout assay that uses hepatocyte, a human liver primary cell, with measurements taken at 48 hours after chemical dosing in a 96-well plate.CLD_SULT2A_48hr is one of 16 assay component(s) measured or calculated from the CLD_48hr assay. It is designed to make measurements of mRNA induction, a form of inducible reporter, as detected with chemiluminescence signals by Quantitative Nuclease Protection Assay (qNPA) technology.Data from the assay component CLD_SULT2A_48hr was analyzed at the endpoint, CLD_SULT2A_48hr, in the positive analysis fitting direction relative to DMSO as the negative control and baseline of activity. Using a type of inducible reporter, gain-of-signal activity can be used to understand changes in the reporter gene as they relate to the gene SULT2A1. Furthermore, this assay endpoint can be referred to as a primary readout. To generalize the intended target to other relatable targets, this assay endpoint is annotated to the transferase intended target family, where subfamily is sulfotransferase.
Human hepatocyte cultures were treated daily for two consecutive days with fresh dosing solutions containing appropriate concentrations of the 320 ToxCast chemicals (chemical identities were blinded to CellzDirect and other ToxCast collaborators), vehicle control (0.2% DMSO), and positive control inducers as summarized in Table 1. Due to the large number of treatment groups and chemicals examined, the ToxCast chemicals were divided into two groups (spanning two independent cultures of hepatocytes from separate donor preparations (Hu778: ToxCast plates 1 and 2; Hu776: ToxCast plates 3 and 4). Each preparation of human hepatocyte cultures was treated with respective vehicle control, medium only control, set of six positive controls/reference chemicals for the five hepatic receptor pathways, and a subset of eight of the ToxCast chemicals (indoxacarb, pyrithiobac-sodium, norflurazon, cyhalofop-butyl, methomyl, thiram, acetochlor, and propiconazole). These replicate data, coupled with internal replicates designed within the blinded ToxCast chemical library, provided additional data to evaluate interindividual differences between hepatocyte preparations and their potential impact on chemical profiles.Cell morphology and integrity were evaluated using phase-contrast microscopy as an indicator of hepatocyte cell health (Tyson & Green, 1987). Cultures for each treatment group (i.e., media, vehicle [0.2% DMSO], positive control inducers [multiple concentrations], and the ToxCast chemicals [multiple concentrations]) were observed and cell morphology was assessed relative to vehicle control cultures at each harvest time point (0, 6, 24, or 48 h). […] Images were evaluated at the conclusion of the study to assess changes in cell integrity and account for the effects of chemical exposure on uncharacteristic changes in concentration-dependent gene expression profiles. The results from these determinations of apparent cytotoxicity were annotated (yes/no) alongside the corresponding qNPA data for reference.At the conclusion of each treatment period, hepatocyte cultures (96-well) were washed with 1 volume of HBSS, lysed by addition of 25 ul ArrayPlate lysis buffer (HTG, Tucson, AZ), and 70 ul/well of Denaturation Oil, denatured by incubation at 95C for 10 min, and frozen at approximately -70C until analysis by nuclease protection assay (qNPA) (Roberts et al., 2007). For qNPA analysis, cell lysates were thawed at 50C for approximately 30 min, qNPA probes were added, and samples were incubated at 95C for 10 min to begin the detection process by denaturing the target RNA, dissociating the duplexes and secondary structure hybridization. At the conclusion of the hybridization period, S1 nuclease reagent was added to each sample to digest all nonprotected nucleotides at 50C for 60-90 min. […]

Structure (SMILES) | outcome | AC50
COC(=O)c1ccccc1S(=O)(=O)NC(=O)N(C)c1nc(C)nc(OC)n1 | inactive | 
C#CCN1C(=O)COc2cc(F)c(N3C(=O)C4=C(CCCC4)C3=O)cc21 |  | 3.49 µM (active)
CN1CSC(=S)N(C)C1 | inactive | 
COP(=S)(OC)Oc1ccc([N+](=O)[O-])cc1 | inactive | 
O=S(=O)(O)C(F)(F)C(F)(F)C(F)(F)C(F)(F)C(F)(F)C(F)(F)C(F)(F)C(F)(F)F | inactive | 
O=S1OCC2C(CO1)C1(Cl)C(Cl)=C(Cl)C2(Cl)C1(Cl)Cl (stereo not drawn) | inactive | 
N#Cc1c(Cl)c(Cl)c(Cl)c(C#N)c1Cl | inactive | 
Oc1ccc(Cl)cc1Cc1ccccc1 | inactive | 
COc1nn(CSP(=S)(OC)OC)c(=O)s1 | inactive | 
COP(=O)(OC)OC=C(Cl)Cl | inactive | 
CNC(=O)Oc1ccccc1OC(C)C | inactive | 
CNC(=O)/C=C(\C)OP(=O)(OC)OC | inactive | 
CCC(C)(C)C(=O)OC1=C(c2ccc(Cl)cc2Cl)C(=O)OC12CCCCC2 | inactive | 
Clc1ccccc1-c1nnc(-c2ccccc2Cl)nn1 | inactive | 
O=C(O)CCCOc1ccc(Cl)cc1Cl | inactive | 
COC(=O)c1ccccc1S(=O)(=O)NC(=O)Nc1nc(C)nc(OC)n1 | inactive | 
CCS(=O)(=O)c1cccnc1S(=O)(=O)NC(=O)Nc1nc(OC)cc(OC)n1 | inactive | 
C[C@H]1[C@H](c2ccc(Cl)cc2)SC(=O)N1C(=O)NC1CCCCC1 | inactive | 
CC(C)(C)C(O)/C(=C\c1ccc(Cl)cc1Cl)n1cncn1 (stereo not drawn) | inactive | 

Structure (SMILES) | outcome | AC50
CCC(C)(NC(=O)c1cc(Cl)c(C)c(Cl)c1)C(=O)CCl (stereo not drawn) | inactive | 
O=[N+]([O-])c1c(Cl)c(Cl)c(Cl)c(Cl)c1Cl | inactive | 
Oc1cc(Cl)ccc1Oc1ccc(Cl)cc1Cl | inactive | 
CCN(CC)C(=O)SCc1ccc(Cl)cc1 | inactive | 
Cc1cc(C)nc(NC(=O)NS(=O)(=O)c2ccccc2C(=O)OC2COC2)n1 | inactive | 
O=C(O)C(F)(F)C(F)(F)C(F)(F)C(F)(F)C(F)(F)C(F)(F)C(F)(F)F | inactive | 
CCOC1Oc2ccc(OS(C)(=O)=O)cc2C1(C)C (stereo not drawn) | inactive | 
O=C(NC(=O)c1c(F)cccc1F)Nc1ccc(OC(F)(F)C(F)OC(F)(F)F)c(Cl)c1 (stereo not drawn) | inactive | 
CCC(C)Nc1c([N+](=O)[O-])cc(C(C)(C)C)cc1[N+](=O)[O-] (stereo not drawn) |  | 1.14 µM (active)
O=C(Nc1ccccc1)Nc1cnns1 |  | 6.28 µM (active)
CC(C)N(C(=O)COc1nnc(C(F)(F)F)s1)c1ccc(F)cc1 | inactive | 
CCCN(CCC)c1c([N+](=O)[O-])cc(C(F)(F)F)cc1[N+](=O)[O-] | inactive | 
Cc1[nH]c(=O)n(C(C)(C)C)c(=O)c1Cl | inactive | 
CCc1ccc(C(=O)NN(C(=O)c2cc(C)cc(C)c2)C(C)(C)C)cc1 | inactive | 
CC1(C)C(C=C(Cl)Cl)C1C(=O)OC(C#N)c1ccc(F)c(Oc2ccccc2)c1 (stereo not drawn) | inactive | 
CC1(c2ccc(Oc3ccccc3)cc2)OC(=O)N(Nc2ccccc2)C1=O (stereo not drawn) |  | 1.89 µM (active)
COc1cc(OC)nc(NC(=O)NS(=O)(=O)c2cc(NC=O)ccc2C(=O)N(C)C)n1 | inactive | 
CC(C)(C)C(O)C(Oc1ccc(Cl)cc1)n1cncn1 (stereo not drawn) |  | 7.18 µM (active)
O=[N+]([O-])/N=C1\NCCN1Cc1ccc(Cl)nc1 | inactive | 
